The record followed here is PubChem BioAssay (EPA / NIEHS).

Results filed as inconclusive are left out. Active and inactive are the calls of the source. The calls were made as follows: active = hit-call score of the fitted dose curve at least 0.9, where 1 is the maximum; inconclusive = response in the unintended direction; inactive = score below 0.9.

The term AC50 denotes the midpoint of the concentration-response curve, whichever way the signal moves.

Nucleoli Translocation, AR (gene 367), sequence (P10275 whole entry, looked up, the tested form may be a part): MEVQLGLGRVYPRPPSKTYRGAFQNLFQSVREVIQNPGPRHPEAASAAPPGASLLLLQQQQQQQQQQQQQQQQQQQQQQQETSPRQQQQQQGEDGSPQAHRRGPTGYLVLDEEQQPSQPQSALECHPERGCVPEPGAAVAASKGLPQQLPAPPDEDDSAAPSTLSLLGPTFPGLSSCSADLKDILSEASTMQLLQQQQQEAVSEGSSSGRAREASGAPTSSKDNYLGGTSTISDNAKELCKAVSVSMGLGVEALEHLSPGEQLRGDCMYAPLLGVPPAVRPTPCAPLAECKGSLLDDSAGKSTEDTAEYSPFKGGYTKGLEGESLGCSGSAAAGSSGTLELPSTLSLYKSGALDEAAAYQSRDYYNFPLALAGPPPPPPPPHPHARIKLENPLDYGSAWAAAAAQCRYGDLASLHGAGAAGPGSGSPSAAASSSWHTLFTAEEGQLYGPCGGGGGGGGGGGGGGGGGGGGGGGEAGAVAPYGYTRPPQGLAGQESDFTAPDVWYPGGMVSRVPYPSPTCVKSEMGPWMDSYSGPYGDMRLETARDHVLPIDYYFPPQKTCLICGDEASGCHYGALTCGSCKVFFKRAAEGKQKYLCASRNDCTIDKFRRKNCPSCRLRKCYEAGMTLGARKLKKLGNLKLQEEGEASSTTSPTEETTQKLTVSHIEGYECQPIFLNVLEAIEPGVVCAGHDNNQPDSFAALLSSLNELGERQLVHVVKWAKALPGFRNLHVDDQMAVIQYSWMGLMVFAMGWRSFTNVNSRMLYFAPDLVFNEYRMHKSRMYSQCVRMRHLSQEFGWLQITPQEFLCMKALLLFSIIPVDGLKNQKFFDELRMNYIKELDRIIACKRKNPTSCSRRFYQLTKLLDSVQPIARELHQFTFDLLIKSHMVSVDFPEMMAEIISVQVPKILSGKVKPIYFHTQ

The assay addresses Nucleoli Translocation, AR (gene 367) (UniProt P10275). The experiment in a line: UPITT_HCI_U2OS_AR_TIF2_Nucleoli_Antagonist: University of Pittsburgh U2OS Androgen Receptor-Transcriptional Intermediary Factor 2 (AR-TIF2) Antagonism High Content Imaging Assay for Nucleoli Translocation (AID 2283997). From the text: UPITT_AR_TIF2_PPIB is a cell-based, high-content imaging assay that uses U2OS, a human osteosarcoma cell line, expressing a human androgen receptor fused to red fluorescent protein and the coactivator TIF2 fused to green fluorescent protein. UPITT_HCI_U2OS_AR_TIF2_Nucleoli_Antagonist is one of four assay components measured from the UPITT_AR_TIF2_PPIB assay. It is designed to make measurements of red fluorescence localized in the nucleolar region of the cell nucleus as detected with high-content fluorescent imaging.Data from the assay component UPITT_HCI_U2OS_AR_TIF2_Nucleoli_Antagonist was analyzed into 1 assay endpoint. This assay endpoint, UPITT_HCI_U2OS_AR_TIF2_Nucleoli_Antagonist, was analyzed in the positive analysis fitting direction relative to DHT as the baseline of activity. Using a type of binding reporter, measures of receptor for loss-of-signal activity can be used to understand the binding at the pathway-level as it relates to the gene AR.
Daughter plates containing 2 uL of 10 mM compounds in DMSO were prepared and replicated from the 384-well Library of Pharmacologically Active Compounds (LOPAC) master plates using the Bravo outfitted with a 384-well transfer head. Aluminum adhesive plate seals were applied with an Abgene Seal-IT 100 (Rochester, NY) plate sealer, and the plates were stored at -20 C in a Matrical MatriMinistore (Spokane, WA) automated compound storage and retrieval system. For screening, LOPAC daughter plates were withdrawn from -20C storage, thawed to ambient temperature, centrifuged 1-2 min at 50 g, and the plate seals were removed before the transfer of 98 uL of serum-free tissue culture medium (SFM) into wells using the BioTek Microflo liquid handler (BioTek, Winooski, VT) to generate a 200 uM intermediate stock concentration of library compounds (2.0% DMSO). The diluted compounds were mixed by repeated aspiration and dispensation using a 384-well P30 dispensing head on the Evolution P3 (EP3) liquid handling platform (PerkinElmer, Waltham, MA) and then 5 uL of diluted compounds was transferred to the wells of assay plates. In the LOPAC screen, compounds were individually tested at a final concentration of 20 uM (0.2% DMSO). After the diluted compounds had been transferred from the daughter plates to the primary HCS assay plates, aluminum adhesive plate seals were applied and the diluted daughter plates were stored frozen at -20C. To confirm active compounds identified in the primary screen, we withdrew the LOPAC daughter plates containing the 200 uM intermediate concentration of library compounds (2.0% DMSO) from -20C storage, thawed them to ambient temperature, centrifuged them for 1-2 min at 50 g, and removed the plate seals. A work list was generated to direct the Multiprobe Janus liquid handling platform (PerkinElmer) to cherry pick 75 uL from the wells of the diluted daughter plates that were flagged active in the primary screen and to reformat these into a 384-well plate hit confirmation daughter plate. Five microliters of primary HCS active compounds was then transferred into triplicate wells of assay plates using a 384-well P30 dispensing head on the Evolution P3 (EP3) liquid handling platform (PerkinElmer). […] Daughter plates containing 2 uL of the serially diluted compounds in DMSO were prepared and replicated from the 384-well serial dilution master plates using the Bravo outfitted with a 384-well transfer head. Aluminum adhesive plate seals were applied and plates were stored at -20C. […] The ImageXpress Ultra (IXU) platform (Molecular Devices LLC, Sunnyvale, CA) and The ImageXpress Micro (IXM) platform were used for imaging.
For `CCc1ccc(O)cc1`, the result was inactive.

With `CC1CCC(C(C)C)C(O)C1` (configuration not stated), the result was inactive.

In the case of `BrCc1cccc(Oc2ccccc2)c1`, the compound was called inactive.

For the compound `CC(=O)C1(C)CC2=C(CCCC2(C)C)CC1C` (configuration not stated), the result was inactive.

Take `CC(=O)O[C@@H]1CC2CCC1(C)C2(C)C` (some centres not stated): the call was inactive.

`CC(C=O)Cc1ccc(C(C)(C)C)cc1` (configuration not stated): the result was inactive.

With `Nc1ccc(N)c2c1C(=O)c1ccccc1C2=O`, the compound was classed as inactive.

Consider `CCOC(=O)[C@@H](C)Oc1ccc(Oc2nc3ccc(Cl)cc3o2)cc1`, for which the compound was classed as inactive.

On to `CCCCCCCCSCCO`, for which the AC50 is 59 µM (active).

Turning to `OCc1cccc(Oc2ccccc2)c1`, the call was inactive.

Consider `CC(C)CCCCCCc1ccc(OCCOCCO)cc1`, for which the compound was called inactive.

`Cc1ccc(S(=O)(=O)Oc2ccc(N=Nc3ccc(-c4ccc(N=Nc5c(O)ccc6cc(S(=O)(=O)O)cc(S(=O)(=O)O)c56)c(C)c4)cc3C)cc2)cc1`: the compound was classed as inactive.

For `CCCCC1CCC(O)CC1` (configuration not stated), the call was inactive.

For `CC(=O)O[C@H]1C[C@@H]2CC[C@@]1(C)C2(C)C`, the compound was classed as inactive.

In the case of `CCc1cc(Cc2cc(CC)cc(C(C)(C)C)c2O)c(O)c(C(C)(C)C)c1`, the half-maximal activity concentration (AC50) was 62.2 µM (active).

As to `C[C@H]1O[C@@H](O[C@H]2[C@@H](O)C[C@H](O[C@H]3[C@@H](O)C[C@H](O[C@H]4CC[C@@]5(C)[C@H](CC[C@@H]6[C@@H]5C[C@@H](O)[C@]5(C)[C@@H](C7=CC(=O)OC7)CC[C@]65O)C4)O[C@@H]3C)O[C@@H]2C)C[C@H](O)[C@@H]1O`, the result was inactive.

For `CCCCCCCCC=CCCCCCCCC1=NCCN1CCO`, the AC50 was 93 µM (active).
